Laboratory results taken from the supplement of paper PMC10849652.
Of roughly 8,800 targets only a part is listed; those with a hit were picked by preference. About 0.5% of all pairs of compound and target were hits.

compound: CCCS(=O)(=O)Nc1ccc(F)c(C(=O)c2c[nH]c3ncc(Cl)cc23)c1F; test: log2 fold change, soluble protein after heating vs DMSO (PISA); higher = thermal stabilisation; K562 lysate, 10 uM; active = over 0.2 and 3.5 SD of the protein, either way, in both replicates (recomputed)
In short: (§1)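 Dounce homogenisation of K562 pellets in PBS pH 7.4 with 1 mM MgCl2 produced a crude extract, used at 1 mg/mL protein. Exposure to 10 μM compound lasted 30 min, and aliquots were then heated for 3 min across 48°C-58°C, pooled and brought to 0.5% NP-40 at 4°C. The supernatant after 21,000xg for 90 min was quantified by TMTpro 16plex LC-MS/MS with channel sums equalised. Duplicate values are given as log-two fold change in thermal stability relative to solvent controls.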

Chain of UniProt Q9H9A6 (Q9H9A6 whole entry, looked up): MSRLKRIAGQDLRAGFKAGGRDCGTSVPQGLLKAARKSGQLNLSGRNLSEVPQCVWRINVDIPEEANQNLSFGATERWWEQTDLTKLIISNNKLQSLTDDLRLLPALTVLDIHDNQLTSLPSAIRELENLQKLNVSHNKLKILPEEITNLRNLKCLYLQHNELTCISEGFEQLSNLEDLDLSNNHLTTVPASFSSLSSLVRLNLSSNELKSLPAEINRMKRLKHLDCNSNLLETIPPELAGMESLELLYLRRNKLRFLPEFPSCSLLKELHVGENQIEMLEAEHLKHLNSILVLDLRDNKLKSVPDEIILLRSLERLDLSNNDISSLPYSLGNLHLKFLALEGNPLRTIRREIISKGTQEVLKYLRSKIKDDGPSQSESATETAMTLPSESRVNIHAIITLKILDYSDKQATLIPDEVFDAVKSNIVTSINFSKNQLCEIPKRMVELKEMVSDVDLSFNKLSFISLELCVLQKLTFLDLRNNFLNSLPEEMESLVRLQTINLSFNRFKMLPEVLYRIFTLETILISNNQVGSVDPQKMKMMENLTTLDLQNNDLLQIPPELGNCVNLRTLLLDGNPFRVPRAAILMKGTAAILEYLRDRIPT
Chain of UniProt O15021 (O15021 whole entry, looked up): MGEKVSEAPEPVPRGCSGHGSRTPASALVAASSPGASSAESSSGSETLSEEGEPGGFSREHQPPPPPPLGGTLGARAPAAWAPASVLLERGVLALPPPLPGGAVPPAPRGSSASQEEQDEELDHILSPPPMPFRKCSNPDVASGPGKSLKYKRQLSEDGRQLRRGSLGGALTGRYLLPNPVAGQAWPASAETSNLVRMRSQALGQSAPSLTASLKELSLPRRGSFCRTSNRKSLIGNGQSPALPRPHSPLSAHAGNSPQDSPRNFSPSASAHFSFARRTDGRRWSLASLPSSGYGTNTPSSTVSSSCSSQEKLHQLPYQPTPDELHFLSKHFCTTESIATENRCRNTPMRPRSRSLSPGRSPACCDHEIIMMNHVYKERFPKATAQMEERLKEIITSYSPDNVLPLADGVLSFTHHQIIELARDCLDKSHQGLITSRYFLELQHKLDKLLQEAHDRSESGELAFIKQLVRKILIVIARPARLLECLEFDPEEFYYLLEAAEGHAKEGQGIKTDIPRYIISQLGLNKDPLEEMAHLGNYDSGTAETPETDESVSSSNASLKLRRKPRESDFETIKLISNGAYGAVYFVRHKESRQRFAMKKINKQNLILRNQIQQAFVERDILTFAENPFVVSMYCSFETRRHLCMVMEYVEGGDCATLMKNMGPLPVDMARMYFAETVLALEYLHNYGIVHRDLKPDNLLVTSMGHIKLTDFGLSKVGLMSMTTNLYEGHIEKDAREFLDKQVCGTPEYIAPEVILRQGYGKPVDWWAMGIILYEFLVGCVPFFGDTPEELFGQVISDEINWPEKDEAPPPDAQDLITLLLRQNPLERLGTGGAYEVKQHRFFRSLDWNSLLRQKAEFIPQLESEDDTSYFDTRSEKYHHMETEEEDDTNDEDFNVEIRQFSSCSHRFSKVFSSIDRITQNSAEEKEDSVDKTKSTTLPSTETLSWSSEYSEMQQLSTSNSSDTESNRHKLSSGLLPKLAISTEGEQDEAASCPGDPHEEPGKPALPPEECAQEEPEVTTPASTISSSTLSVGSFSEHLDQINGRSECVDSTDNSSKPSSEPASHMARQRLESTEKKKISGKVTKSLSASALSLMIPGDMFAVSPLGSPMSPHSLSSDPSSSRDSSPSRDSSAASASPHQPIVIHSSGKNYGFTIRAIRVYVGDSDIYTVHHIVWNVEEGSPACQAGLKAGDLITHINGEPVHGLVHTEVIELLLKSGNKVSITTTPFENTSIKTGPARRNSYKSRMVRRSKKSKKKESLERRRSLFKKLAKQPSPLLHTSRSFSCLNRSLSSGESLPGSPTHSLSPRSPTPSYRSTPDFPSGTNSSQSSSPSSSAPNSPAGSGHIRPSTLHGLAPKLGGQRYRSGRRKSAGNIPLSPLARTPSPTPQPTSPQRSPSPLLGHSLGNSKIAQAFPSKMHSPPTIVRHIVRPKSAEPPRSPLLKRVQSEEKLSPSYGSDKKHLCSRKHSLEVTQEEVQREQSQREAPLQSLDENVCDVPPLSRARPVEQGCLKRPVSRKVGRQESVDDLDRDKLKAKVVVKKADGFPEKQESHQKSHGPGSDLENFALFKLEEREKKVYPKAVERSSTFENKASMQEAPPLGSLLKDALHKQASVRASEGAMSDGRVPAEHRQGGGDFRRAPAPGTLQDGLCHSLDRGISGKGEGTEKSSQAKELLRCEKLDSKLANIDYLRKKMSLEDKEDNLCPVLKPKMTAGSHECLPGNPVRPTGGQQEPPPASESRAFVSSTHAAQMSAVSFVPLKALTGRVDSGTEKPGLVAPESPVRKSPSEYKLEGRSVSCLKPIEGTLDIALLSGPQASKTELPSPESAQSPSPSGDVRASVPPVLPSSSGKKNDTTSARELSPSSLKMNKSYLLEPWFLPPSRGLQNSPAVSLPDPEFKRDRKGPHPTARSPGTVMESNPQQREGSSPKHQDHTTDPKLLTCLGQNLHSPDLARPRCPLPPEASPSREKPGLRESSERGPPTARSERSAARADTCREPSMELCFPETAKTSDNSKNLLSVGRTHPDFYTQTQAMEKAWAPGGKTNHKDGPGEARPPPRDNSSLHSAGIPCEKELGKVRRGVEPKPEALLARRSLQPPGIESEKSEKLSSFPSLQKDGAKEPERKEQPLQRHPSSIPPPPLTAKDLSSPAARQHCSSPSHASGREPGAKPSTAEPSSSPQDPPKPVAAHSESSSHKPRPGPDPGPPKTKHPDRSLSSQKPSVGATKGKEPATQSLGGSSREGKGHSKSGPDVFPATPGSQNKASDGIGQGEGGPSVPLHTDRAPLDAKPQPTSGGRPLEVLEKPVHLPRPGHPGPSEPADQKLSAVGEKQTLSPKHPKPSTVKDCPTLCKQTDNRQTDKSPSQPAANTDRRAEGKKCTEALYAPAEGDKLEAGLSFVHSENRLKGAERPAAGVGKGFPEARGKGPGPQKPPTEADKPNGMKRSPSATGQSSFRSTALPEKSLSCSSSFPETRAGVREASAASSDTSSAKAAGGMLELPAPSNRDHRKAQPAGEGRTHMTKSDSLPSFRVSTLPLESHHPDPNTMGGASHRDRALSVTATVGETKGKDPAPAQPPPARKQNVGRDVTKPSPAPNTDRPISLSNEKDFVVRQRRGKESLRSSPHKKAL
Chain of UniProt Q99661 (Q99661 whole entry, looked up): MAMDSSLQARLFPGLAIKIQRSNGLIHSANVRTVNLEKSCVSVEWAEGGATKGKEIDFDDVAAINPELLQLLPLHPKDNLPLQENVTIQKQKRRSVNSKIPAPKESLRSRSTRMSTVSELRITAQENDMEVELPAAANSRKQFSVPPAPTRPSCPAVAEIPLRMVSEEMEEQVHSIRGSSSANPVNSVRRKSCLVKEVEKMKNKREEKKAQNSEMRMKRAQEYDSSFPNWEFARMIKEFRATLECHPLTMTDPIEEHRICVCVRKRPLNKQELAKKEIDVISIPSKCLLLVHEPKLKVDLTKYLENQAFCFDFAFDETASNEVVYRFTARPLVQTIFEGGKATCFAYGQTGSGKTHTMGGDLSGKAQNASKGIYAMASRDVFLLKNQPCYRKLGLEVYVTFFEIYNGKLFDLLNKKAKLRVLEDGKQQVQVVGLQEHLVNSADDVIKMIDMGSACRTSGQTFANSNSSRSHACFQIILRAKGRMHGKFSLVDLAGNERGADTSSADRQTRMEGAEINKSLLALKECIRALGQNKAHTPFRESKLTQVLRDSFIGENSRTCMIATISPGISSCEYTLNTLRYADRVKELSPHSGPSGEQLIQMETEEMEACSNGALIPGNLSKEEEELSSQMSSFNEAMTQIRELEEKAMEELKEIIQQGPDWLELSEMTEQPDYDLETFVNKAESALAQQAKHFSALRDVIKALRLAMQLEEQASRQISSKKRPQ
Chain of UniProt Q9NX58 (Q9NX58 whole entry, looked up): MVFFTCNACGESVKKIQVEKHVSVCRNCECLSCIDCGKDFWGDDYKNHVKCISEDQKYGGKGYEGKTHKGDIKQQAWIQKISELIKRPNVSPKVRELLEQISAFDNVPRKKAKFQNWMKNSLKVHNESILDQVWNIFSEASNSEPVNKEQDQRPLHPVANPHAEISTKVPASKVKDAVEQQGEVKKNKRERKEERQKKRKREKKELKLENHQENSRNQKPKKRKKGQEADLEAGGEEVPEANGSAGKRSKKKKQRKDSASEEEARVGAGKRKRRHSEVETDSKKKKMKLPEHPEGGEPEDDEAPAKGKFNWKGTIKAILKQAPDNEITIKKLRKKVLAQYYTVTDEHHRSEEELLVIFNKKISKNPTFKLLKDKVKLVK
Chain of UniProt Q9UFC0 (Q9UFC0 whole entry, looked up): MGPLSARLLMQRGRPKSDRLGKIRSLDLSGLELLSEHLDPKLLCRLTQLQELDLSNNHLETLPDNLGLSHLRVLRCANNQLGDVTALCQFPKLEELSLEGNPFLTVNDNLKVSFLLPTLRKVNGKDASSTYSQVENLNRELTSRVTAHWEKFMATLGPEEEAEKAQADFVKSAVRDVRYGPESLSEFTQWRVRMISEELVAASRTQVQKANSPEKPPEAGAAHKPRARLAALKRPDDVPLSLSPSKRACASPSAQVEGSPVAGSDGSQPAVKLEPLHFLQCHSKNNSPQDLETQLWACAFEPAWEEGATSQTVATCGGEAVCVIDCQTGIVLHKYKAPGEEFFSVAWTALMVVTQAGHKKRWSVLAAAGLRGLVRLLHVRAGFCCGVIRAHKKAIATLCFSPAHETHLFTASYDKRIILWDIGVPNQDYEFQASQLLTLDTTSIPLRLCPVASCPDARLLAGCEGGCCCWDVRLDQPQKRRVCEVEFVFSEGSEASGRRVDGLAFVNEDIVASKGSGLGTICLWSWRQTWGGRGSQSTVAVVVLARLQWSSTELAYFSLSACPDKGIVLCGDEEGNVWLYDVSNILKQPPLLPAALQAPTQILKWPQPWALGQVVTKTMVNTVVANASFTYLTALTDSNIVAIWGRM

log2 fold change, inactive:
MAP1S (UniProt Q66K74) 0.041
MON2 isoform 5 (UniProt Q7Z3U7) 0.025
LRPPRC (UniProt P42704) 0.024
LBR (UniProt Q14739) 0.008
MAPK14 (UniProt Q16539) 0.081
MLST8 (UniProt Q9BVC4) 0.029
MMS19 isoform 8 (UniProt Q96T76) 0.006
KNL1 (UniProt Q8NG31) 0.064
KLC1 isoform 6 (UniProt Q07866) 0.004
MICU1 isoform 3 (UniProt Q9BPX6) -0.004
MOCS1 isoform 8 (UniProt Q9NZB8) 0.022
KLHL36 (UniProt Q8N4N3) 0.106
MAP2K4 isoform 2 (UniProt P45985) 0.243
MED17 (UniProt Q9NVC6) 0.007
MAP2K5 (UniProt Q13163) 0.302
LRWD1 (UniProt Q9UFC0) -0.013
MCMBP (UniProt Q9BTE3) 0.019
MRPL15 (UniProt Q9P015) 0.025
MAST4 (UniProt O15021) -0.049
MBLAC2 (UniProt Q68D91) -0.006
KNSTRN (UniProt Q9Y448) 0.021
MAP4K4 isoform 3 (UniProt O95819) -0.119
MACROD1 (UniProt Q9BQ69) 0.043
MAPK9 (UniProt P45984) -0.002
LRRC40 (UniProt Q9H9A6) 0.015
MRPL10 isoform 2 (UniProt Q7Z7H8) 0.033
MICB, A0A140T979 0.098
LIG3 (UniProt P49916) -0.003
MAPKAPK3 (UniProt Q16644) -0.018
KIF2C (UniProt Q99661) 0.004
LRCH3 (UniProt Q96II8) -0.01
LYAR (UniProt Q9NX58) 0.005
MGST1 (UniProt P10620) 0.018
KLC4 isoform 3 (UniProt Q9NSK0) 0.02
MAPKAPK5 (UniProt Q8IW41) -0.11
MED10 (UniProt Q9BTT4) 0
LPIN1 isoform 7 (UniProt Q14693) 0.065
KIF21A isoform 5 (UniProt Q7Z4S6) 0.041
MAP2K1 (UniProt Q02750) 0.194

compound: CCN(CCCOc1ccc2c(Nc3cc(CC(=O)Nc4cccc(F)c4)[nH]n3)ncnc2c1)CCOP(=O)(O)O [barasertib]; test: as above
In short: as §1

log2 fold change, inactive:
MAP1S (UniProt Q66K74) 0.002
MON2 isoform 5 (UniProt Q7Z3U7) 0.008
LRPPRC (UniProt P42704) 0.101
LBR (UniProt Q14739) 0.041
MAPK14 (UniProt Q16539) 0.021
MLST8 (UniProt Q9BVC4) 0.074
MMS19 isoform 8 (UniProt Q96T76) 0.029
KNL1 (UniProt Q8NG31) 0.011
KLC1 isoform 6 (UniProt Q07866) -0.002
MICU1 isoform 3 (UniProt Q9BPX6) 0.094
MOCS1 isoform 8 (UniProt Q9NZB8) 0.166
KLHL36 (UniProt Q8N4N3) -0.088
MAP2K4 isoform 2 (UniProt P45985) 0.09
MED17 (UniProt Q9NVC6) 0.004
MAP2K5 (UniProt Q13163) 0.019
LRWD1 (UniProt Q9UFC0) -0.021
MCMBP (UniProt Q9BTE3) -0.007
MRPL15 (UniProt Q9P015) -0.04
MAST4 (UniProt O15021) 0.051
MBLAC2 (UniProt Q68D91) 0.013
KNSTRN (UniProt Q9Y448) 0.022
MAP4K4 isoform 3 (UniProt O95819) -0.029
MACROD1 (UniProt Q9BQ69) -0.002
MAPK9 (UniProt P45984) -0.025
LRRC40 (UniProt Q9H9A6) 0.034
MRPL10 isoform 2 (UniProt Q7Z7H8) 0.132
MICB, A0A140T979 0.039
LIG3 (UniProt P49916) 0.019
MAPKAPK3 (UniProt Q16644) 0.015
KIF2C (UniProt Q99661) 0.008
LRCH3 (UniProt Q96II8) 0.03
LYAR (UniProt Q9NX58) -0.024
MGST1 (UniProt P10620) 0.027
KLC4 isoform 3 (UniProt Q9NSK0) -0.008
MAPKAPK5 (UniProt Q8IW41) -0.013
MED10 (UniProt Q9BTT4) 0.08
LPIN1 isoform 7 (UniProt Q14693) 0.1
KIF21A isoform 5 (UniProt Q7Z4S6) 0.005
MAP2K1 (UniProt Q02750) 0.022
